Results filed as inconclusive are left out. Calls of active or inactive are those of the source. Calls come from the whole dose curve; as a rule, active = well fitted activation curve with a large enough effect; inconclusive = small, poorly fitted or top-dose-only effect; inactive = flat fitted curve, though single readings scatter.
Experiment: qHTS for Inhibitors of Cell Surface uPA Generation: Confirmatory Assay for Cherry-picked Compounds; note: 0% is about no effect
Conditions: cell surface uPA activity generation, qHTS confirmation; series mostly up to 115 µM; inhibition: at the top concentration
Outline: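 RAW 264.7 cells at 4000/well, incubated overnight, then treated with compounds. After 24 h at 37 C, viability was read by ATPlite luminescence. An increase in signal indicates blocked uPA-dependent LF entry.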

inhibition, inactive:
Oc1ccc(/C=N/Nc2cccc(Cl)n2)c(O)c1 -3.54%, COc1ccc(CCNC(=O)Cn2cccc2C(=O)c2ccccc2)c(OC)c1 -2.23%, COc1ccc2c(c1)c1nnc(SCC(=O)Nc3ccccc3F)nc1n2C -1.47%, Cc1cnc(C(=O)OCC(=O)Nc2ccc3c(c2)OCCO3)cn1 -0.779%, Cc1nn(C)c(C)c1S(=O)(=O)N1CCC(C(=O)NC2CCCCCC2)CC1 -1.06%, CC(C)c1ccc(C2/C(=C(\O)c3ccc4c(c3)OCCO4)C(=O)C(=O)N2CCN2CCOCC2)cc1 (stereo not given) -0.762%, COC(=O)c1ccc(N2CCN(c3ccccc3)CC2)c(NC(=O)C2CC2)c1 -2.04%, COc1cc(C(=O)N/N=C(\Cc2ncc[nH]2)c2ccccc2)cc(OC)c1OC 0.667%, C[C@H](CO)N1C[C@H](C)[C@@H](CN(C)C(=O)Nc2ccccc2)Oc2c(NS(=O)(=O)c3ccccc3)cccc2C1=O 0.588%, CCOC(=O)C1=C(CN2CCN(C(=O)c3ccco3)CC2)NC(=O)NC1c1ccccc1 (stereo not given) -0.297%, COc1ccccc1NC(=O)COc1ccc(C(=O)NCc2ccccc2)cc1OC -0.346%, CC(C)(C)OC(=O)C[C@@H]1C/C=C\C[C@@H](CC(=O)N(CCO)Cc2ccccc2)C(=O)N[C@H](Cc2c[nH]c3ccccc23)COC1=O -3.72%, Clc1ccc(C2=NN=C3COc4ccccc4N3C2)cc1 -2.4%, CC1(C)S[C@@H]2[C@H](NC(=O)C(C(=O)O)c3ccccc3)C(=O)N2[C@H]1C(=O)O (stereo not given in full) -0.669%, Cc1oc(-c2ccccc2F)nc1CS(=O)(=O)CC(=O)NC1CCCC(C)C1C (stereo not given) -0.805%

— PubChem BioAssay AID720519 (National Center for Advancing Translational Sciences (NCATS), 2013)
